Data as given in PubChem BioAssay AID602399 (Sanford-Burnham Center for Chemical Genomics, 2012).
The campaign covered roughly 360,000 compounds. About 2,800 (0.78%) were called active. Rule as the data show it: active = inhibition above about 26%; inactive = the rest. The full list was thinned out, with actives kept by preference.

What follows are compounds tested on Nicotinate-nucleotide adenylyltransferase NadD (Staphylococcus aureus N315) (assay: inhibitors of S. aureus NadD, primary screen, biochemical, colorimetric, uHTS (AID 602399)). Conditions: purified NadD enzyme, colorimetric absorbance read-out; at 20 µM; active compounds read high.

inhibition, inactive:
O=C(NCCc1cccc(F)c1)C1CC(O)CN1C(=O)Nc1ccccc1 (centres undefined) 0.207%
COC(=O)c1ccc(/C=N/OCC(=O)Nc2cc(F)ccc2F)cc1 -3.44%
O=[N+]([O-])c1ccc(Oc2ccc(F)cc2Br)c2ccncc12 4.81%
CCCCc1ccc(NC(=S)N2CCCC(CO)C2)cc1 (centres undefined) -0.962%
CCC(C)OC(=O)C(C)Oc1ccc(-c2ccccc2)cc1 (centres undefined) 2.06%
COc1ccc(Cc2nc3ccc(C(=O)NCC4CCOCC4)cc3o2)cc1OC 0%
OC(c1ccc(F)cc1)c1ncc(-c2cccc(C(F)(F)F)c2)[nH]1 (centres undefined) 0.456%
Cc1cc(C)c2c(c1)cc(C)c1nnc(SCC(=O)Nc3cc(C)on3)n12 0.406%
Cc1cc(C(=O)CSc2nc(N)cc(=O)[nH]2)c(C)n1-c1cccc(F)c1 23.5%
CC1=NN(c2cccc(Cl)c2)C(=O)C12CC(C)=C(C)CS2 (centres undefined) -3.46%
CSc1nsc(SC)c1NC(=O)OC1CCCCC1 -1.66%
CCCc1cc(=S)n2c([nH]c3ccccc32)c1C#N 11.9%
CCOc1ccc(C(=O)NC2CCN(C(=O)Nc3ccccc3OC)CC2)cc1 2.23%
COc1cc(C2c3cc4c(cc3C(O)C3COC(=O)C23)OCO4)cc(OC)c1OC (centres undefined) 0.207%
Cc1ccc(CC2CC(=O)N(c3nc(C)cc(C)n3)C2=O)cc1 (centres undefined) -0.638%
Cc1cccc(C)c1-n1nnnc1C1(C)CCC(=O)N1CCOc1ccccc1 (centres undefined) -5.82%
CC1(C)C(C=C(Cl)Cl)C1C(=O)NC(O)C(=O)c1ccccc1 (centres undefined) -1.25%
Cc1ccc(-c2ccc(/C=C(\C#N)C(N)=S)o2)c([N+](=O)[O-])c1 -3.57%
CN(C)c1nc(=Nc2cccc(Cl)c2)ss1 3.08%
C[C@@H]1CN([C@H](C)CO)C(=O)CCCn2nncc2CO[C@@H]1CN(C)S(=O)(=O)c1cccc(C#N)c1 4.94%
Cc1ccc(N2C(=O)S/C(=C/c3cn(C)c4ccccc34)C2=O)cc1 2.76%
O=C(COC(=O)c1cc(=O)[nH]c2ccccc12)NCc1cccc(Cl)c1 0%
Cc1ccc(Cl)cc1NC(=O)C1CCN(S(C)(=O)=O)CC1 -1.83%
CC1(C)OC(=O)C2=C(C[C@@H](C3CC3)O[C@H]2c2ccc(Cl)cc2)O1 -7.37%
CNC[C@H]1Oc2c(NC(=O)C3CCCCC3)cccc2C(=O)N([C@H](C)CO)C[C@@H]1C 0.223%
CCN(CC)Cc1c(C(=O)N/N=C/c2cccc(OCc3ccc(F)cc3)c2)nnn1-c1nonc1N 13.1%
Cc1ccc(NC(=O)CN(C)S(=O)(=O)c2cnc[nH]2)cc1C -2.1%
Cc1c(S(=O)(=O)NCc2ccccc2)c(=O)n(C)c(=O)n1C -3.14%
C[C@H]1CN([C@@H](C)CO)C(=O)c2cc(-c3ccccc3F)cnc2O[C@H]1CN(C)C(=O)C1CCOCC1 -1.92%
O=C(CNC(=O)c1ccc2ccccc2c1)Nc1ncccc1O 6.33%
O=S(=O)(NN=C1CCCCCCC1)c1ccc(Br)cc1 -0.0867%
COc1cc(NS(=O)(=O)c2ccc(NC(=S)NC(=O)c3ccc(Br)cc3)cc2)ncn1 16.5%
CC(NC(=S)Nc1ccc(S(N)(=O)=O)cc1)c1ccc2c(c1)OCO2 (centres undefined) -0.72%
COc1cccc(CNCCc2c[nH]c3ccccc23)c1OCc1ccccc1F -4.86%
CCOC(=O)N1CCC(N2Cc3cccc(C(=O)Nc4c(C)cccc4CC)c3C2=O)CC1 8.26%

inhibition, active:
CCC(C)Cn1c(O)cc2nn(-c3nc4ccccc4s3)c(=O)c-2c1C (centres undefined) 81.3%
COc1cccc(OCc2cc(/C=N/NC(=O)c3nc(Cl)c(Cl)c(N)c3Cl)ccc2OC)c1 45.5%
Cc1nn(-c2ccccc2)c(C)c1/C=N/NC(=O)CSc1nc2ccccc2c(=O)n1-c1ccccc1 30.2%
S=c1[nH]nc(-c2cc(-c3ccccc3)n[nH]2)n1/N=C/c1c2ccccc2cc2ccccc12 49.4%
S=c1[nH]nc(Nc2ccccc2)s1 31%
Cc1ccc(/C=C/C(=O)Nc2ccc([N+](=O)[O-])c(NC(=O)/C=C/c3ccc(C)o3)c2)o1 47.9%
O=C(Nc1nc2ccc([N+](=O)[O-])cc2s1)c1ccc(S(=O)(=O)N2CCCc3ccccc32)cc1 34.4%
C#Cc1cc(N2CCN(C(=O)c3ccoc3)CC2)n2nc(-c3cccc(Cl)c3)cc2n1 35.4%
COc1ccc(C2=NN(C(=O)CSc3nc(=O)n4ccc(C)cc4n3)C(c3ccc(C)cc3)C2)cc1 (centres undefined) 36.1%
